Screening results (PubChem)
DT40 TDP1 CPT – growth inhibition of DT40 Tdp1-/-;hTDP1 cells with camptothecin (screen for TDP1 inhibitors). chicken DT40 Tdp1-/-;hTDP1 cells + 20 nM CPT, ATP luminescence, 48 h. Potency, µM (doses to about 46.2 µM), inactives show top-dose activity change, negative = growth inhibition, hits mostly inhibitors. actives 12% (n = 420,000); also: potency is read from the fitted curve at half-maximal effect; nearly all actives have a fitted effect of over 55% in size
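Cell growth measured by CellTiter-Glo luminescence after a minimum 48 h, 37 C compound exposure with 20 nM CPT in Tdp1-knockout DT40 cells stably expressing hTDP1, seeded 400/well; qHTS titration format.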
TDP1 cell noCPT – qHTS for Inhibitors of human tyrosyl-DNA phosphodiesterase 1 (TDP1): qHTS in cells in absence of CPT; DT40 Tdp1-/- hTDP1 cells, no CPT, ATP luminescence, 48 h; Potency, µM (titrated, usually from 46.2 µM), for inactives: at the top dose activity change, negative = growth inhibition, most hits filed as inhibitors; actives 15% (n = 420,000); AID 686978, 2013; also: potency is read from the fitted curve at half-maximal effect; nearly all actives have a fitted effect of over 55% in size
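Readout: luminescence from CellTiter-Glo after 30 min in the dark at RT. Cells: DT40 Tdp1-/- with stable hTDP1, 400/well. Exposure: compounds alone, ≥48 hr, 37 °C.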
IL-1B inflam inh – blocks inflammasome-driven IL-1 beta release; THP-1 LPS/ATP IL-1B secretion, AlphaLISA, 16 h; active compounds read low; activity change, % at 57.5 µM; actives 4.7% (n = 360,000); in the data active = activity change below about -50%; inconclusive = mostly about -30% to -49%
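Secreted IL-1B measured by AlphaLISA bead assay after 16 h compound exposure of THP-1 cells; compounds (final up to 57.5 uM) added 1 h before LPS (250 ng/mL) and ATP (1.25 mM) stimulation; lower signal means less secretion.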
RORg inh – blocks mouse ROR gamma transcriptional activity. actives 5.4% (n = 310,000). P51450. Drosophila S2 Gal4-RORgamma UAS-luciferase reporter, 20 h. Potency, µM (series often up to 53.6 µM), for inactives: at the highest dose activity change, negative = inhibition, hits mostly inhibitors. AID 2551; also: potency is read from the fitted curve at half-maximal effect; nearly all actives have a fitted effect of over 60% in size
Target sequence (P51450 whole entry, looked up, the tested form may be a part): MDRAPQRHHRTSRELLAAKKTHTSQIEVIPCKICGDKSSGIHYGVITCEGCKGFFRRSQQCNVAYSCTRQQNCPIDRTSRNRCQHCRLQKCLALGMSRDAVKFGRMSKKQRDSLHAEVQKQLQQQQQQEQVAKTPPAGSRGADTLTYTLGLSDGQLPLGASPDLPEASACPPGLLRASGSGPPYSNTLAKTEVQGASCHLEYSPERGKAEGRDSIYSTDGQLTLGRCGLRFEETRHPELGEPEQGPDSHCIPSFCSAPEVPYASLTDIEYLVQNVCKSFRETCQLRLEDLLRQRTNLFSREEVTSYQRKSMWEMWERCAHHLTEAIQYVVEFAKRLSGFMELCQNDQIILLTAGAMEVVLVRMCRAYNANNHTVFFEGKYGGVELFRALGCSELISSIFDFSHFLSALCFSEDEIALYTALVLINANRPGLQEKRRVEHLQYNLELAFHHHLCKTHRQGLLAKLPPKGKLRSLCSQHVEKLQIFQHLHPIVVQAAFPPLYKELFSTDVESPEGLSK
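Read-out: Photinus luciferase luminescence; inhibitors lower reporter signal. Insect Schneider cells with Gal4-ROR gamma fusion under metallothionein promoter, UAS reporter; 700 uM final copper sulfate induction, 20 hr, ambient temperature.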
ELG1 DNA repair – inhibitors of ELG1-dependent DNA repair in HEK293T cells | Potency, µM (top dose mostly 46.1 µM), inactives show top-dose activity change, negative = inhibition, most hits filed as inhibitors | AID 504467 | actives 2.3% (n = 330,000) | HEK293T ELG1-luciferase reporter, luminescence, 16 h; DNA damage induced by 5-fluorouridine; also: potency is read from the fitted curve at half-maximal effect; nearly all actives have a fitted effect of over 55% in size
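HEK293T cells expressing luciferase-tagged ELG1 (2,000/well) received 5-Fluorouridine plus compound or DMSO for 16 hr at 37 °C. Luciferase was read by ONE-Glo luminescence after 30 min at room temperature.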
VP16 counter – inhibits Gal4-VP16 luciferase reporter, ROR gamma counter-screen. Drosophila S2 Gal4-VP16 UAS-luciferase, luminescence, 20 h. Potency, µM (highest dose often 53.6 µM), inactives show top-dose activity, negative = inhibition, actives largely listed as inhibitors. actives 3.5% (n = 310,000). AID 2546;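 also: Gal4-VP16 expression switched on by copper sulfate through the metallothionein promoter; potency is read from the fitted curve at half-maximal effect; nearly all actives have a fitted effect of over 50% in size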
Active calls of the source: *; u = inconclusive; x = no result shown; [ ] = dose if it differs, or a comment. Compounds with a hit are over-represented: about 21% of the library has one in this group of screens. Unless noted, calls follow the shape of the dose curve; as a rule, active = well fitted curve in the direction sought with a large enough effect; inconclusive = small, poorly fitted or top-dose-only effect, or another doubt; inactive = no such curve, though single readings can be large; an effect the other way counts as inactive or inconclusive. % is scaled to controls: 0 for no effect and ±100 for the full control effect.

SMILES	DT40 TDP1 CPT	TDP1 cell noCPT	IL-1B inflam inh	RORg inh	ELG1 DNA repair	VP16 counter
CC(C)(C)c1ccc(C(=O)NNc2cc(Cl)cc(Cl)c2)cc1	u	u	25	-3%	10%	-6%
O=c1oc2ccc(Cl)cc2nc1/C=C(\O)c1cccs1	u	-27%	5	8.9µM*	u	11µM*
Cc1ccc2oc(C(=O)NCC3CCOCC3)c(C)c2c1	-16%	-2%	-15	-9%	1%	18%
O=C(CCl)Nc1cccc(Oc2cnccn2)c1	18µM*	9.2µM*	-88*	u	u	u
CCSc1nsc(NC(=O)Nc2cccc(OC)c2)n1	u	u	-97*	18%[1.91 µM]	-9%	-14%
COC(=O)C1=C(C)N(C(C)C)C(=O)C1(NC(=O)c1ccccc1OC)C(F)(F)F (stereo not drawn)	-22%	-23%	x	x	x	x
N#C/C(=C\c1c[nH]c2ccccc12)C(N)=O	u	u	-15	5%	-22%	-7%
CC(C(=O)O)c1ccc2c(c1)Cc1cccnc1O2 (stereo not drawn)	-9%	u	x	12%	x	3%
C/C(Cn1nnc([N+](=O)[O-])n1)=N\NC(=O)c1cccc(Cl)c1	16µM*	u	31	10µM*	20%	u
O=C(OCc1c(F)cccc1Cl)c1cnc2ccccc2n1	5%	-4%	26	5%	22%	1%
CNC(=S)N1CCN(c2nc(-c3ccc(F)cc3)cs2)CC1	u	u	-15	x	-15%	x
O=C(N/N=C/c1c(Cl)cccc1Cl)c1ccc(F)cc1	-10%	-17%	23	11µM*	26%	-1%
COc1ccc(-c2oc3c(c2C#CC(C)(C)O)C(OC)CCC3)cc1 (stereo not drawn)	u	16µM*	-59*	x	x	x
CC(=O)N1c2ccc(S(=O)(=O)N3CCCCCC3)cc2CC1C(=O)NCc1cccc(C)c1 (stereo not drawn)	u	-17%	x	x	x	x
COc1ccc(-n2c(=O)c3c(c4cc(OC)ccc4n3C)n(CC(=O)NCC3CCCO3)c2=O)cc1 (stereo not drawn)	-5%	u	x	x	x	x
Cc1c(C(=O)Oc2cccc3cccnc23)oc2ccccc12	u	u	u	3.2µM*	-10%	6.3µM*
Cc1cc(F)ccc1OC1C=CC(c2ccc3c(c2)OCO3)OC1CO (stereo not drawn)	x	x	x	-16%[10 µM]	x	-3%[10 µM]
COc1cccc(C(C(=O)NC2CCCC2)N2CCN(c3cc(C)ccc3C)CC2)c1OC (stereo not drawn)	21µM*	21µM*	-59*	x	x	x
Cn1c(-c2ccccc2)cnc1NCc1cc(Cl)ccc1O	-6%	-15%	-55*	32%	17%	19%
CCN(C(=O)C1CCCN(c2ncnc3c2nc2n3CCCCC2)C1)c1cccc(C)c1 (stereo not drawn)	12µM*	5.8µM*	x	x	x	x
CCOC(=O)c1c(-c2ccc(C)o2)csc1NC(=O)CN1CCC(C(N)=O)CC1	u	u	-78*	15%	-25%	-9%
CCN(CC)CCCn1c2c(c(SCC(=O)Nc3cccc(C(C)=O)c3)nc1=O)CCC2	0%	-26%	-10	x	10%	x
CCOc1cc(NC(=O)C2CCCCC2)c(OCC)cc1NC(=O)c1ccco1	7.3µM*	u	-10	19%	0%	-6%
Cc1c(CN2CCC(CO)(CCOc3ccccc3)CC2)[nH]c2c(Cl)cccc12	u	u	0	u	-6%	-10%
CC(=O)C1C(=O)c2c(cccc2[N+](=O)[O-])C1=Nc1ccc(S(N)(=O)=O)cc1 (stereo not drawn)	18µM*	u	8	-17%	0%	0%
SMILES	DT40 TDP1 CPT	TDP1 cell noCPT	IL-1B inflam inh	RORg inh	ELG1 DNA repair	VP16 counter
C=C1CC2C(CCC3(C)C2CCC3(O)C(C)=O)C2(C)CCC(=O)C=C12 (stereo not drawn)	u	26µM*	-92*	-35%	u	-23%
CC(C)C[C@H]1CN(CCCC[C@H]2CNC(=O)C(=O)N2CCc2ccc(O)cc2)C(=O)C(=O)N1CCc1ccc(O)cc1	4%	-17%	0	x	x	x
COc1ccc(NC(=O)c2c(-c3ccc(C)cc3)nnc3ccccc23)c(OC)c1	18µM*	16µM*	x	x	x	x
Cc1ccccc1OCC(=O)OCC(=O)NCc1ccccc1Cl	-15%	-1%	9	x	16%	x
Nc1cc(Cl)c(N)c(Cl)c1	x	x	x	-2%	x	-13%
O=C(c1ccc(CN2CCc3ccccc3C2)cc1)N1CCN(c2ccc(F)cc2)CC1	16µM*	13µM*	-63*	x	x	x
COc1ccc(CCNC(=O)C(F)(F)F)cc1S(N)(=O)=O	8%	-4%	22	x	x	x
COc1ccccc1NC(=O)c1cccc(S(=O)(=O)N2CCN(c3ccccc3)CC2)c1	u	-25%	u	x	u	x
COc1ccc(CCN(Cc2cc3cccc(C)c3n3nnnc23)C(=O)c2ccncc2)cc1OC	x	x	x	13%	-4%	-16%
COc1ccc(Br)cc1CNC(=O)c1ccc(-n2c(C)cc3c2CCC(C)C3)cc1 (stereo not drawn)	23µM*	18µM*	x	x	x	x
CC(C(=O)N1CCCCC1)N(C)CC(=O)Nc1ccc(Cl)cc1 (stereo not drawn)	u	16µM*	11	23%	-13%	15%
CC(=O)c1cccc(NC(=O)CSc2ncc(C(=O)Nc3ccccc3)c(=O)n2C)c1	7.3µM*	7.3µM*	3	x	u	x
Cn1nc(-c2ccc(OCC(=O)NCC3CCCO3)cc2)c2ccccc2c1=O (stereo not drawn)	18µM*	12µM*	42	7%[10 µM]	u	-29%
COc1cc(/C=N/Nc2ccc([N+](=O)[O-])cn2)cc(OC)c1O	1%	u	79	47%	-1%	13%
CC(C)CCC(CCNCc1ccccn1)c1ccc(Cl)cc1 (stereo not drawn)	-89%	15µM*	-98*	11µM*	-27%	-13%
CCOc1cc(CNc2ccc(N3CCCC3)cc2)cc(Cl)c1OC	2.9µM*	3.7µM*	-99*	-11%	u	15%
CCN(CC)CCCNc1ncnc2c1cnn2-c1ccc(C)c(C)c1	u	16µM*	x	x	x	x
